Drawing on PubChem BioAssay (Tox21), this text covers Potency and outcome for 12 compounds.

Several values for one entry are separate records, joined by “and”; a condition that tells them apart may be missing. Equal entries are not always repeated. Records with an inconclusive call do not appear. Some structures have more than one record in an assay (separate samples or runs), and their calls can disagree. Activity calls are given as the source filed them. Unless noted, calls come from the whole dose curve; as a rule, active = well fitted curve in the direction sought with a large enough effect in the repeat runs; inconclusive = weak or mixed curves; inactive = no such curve, though single readings can be large; an effect the other way counts as inactive or inconclusive.

Test [1] in a line: qHTS assay to identify small molecule antagonists of the thyroid receptor (TR) signaling pathway - cell viability counter screen (AID 743064). Note: nearly all actives have a fitted effect of over 50% in size. In a few lines:
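GH3.TRE-Luc rat pituitary cells carrying a TRE-luciferase reporter were treated with compound plus 1 nM T3 (final) for 23.5 h at 37 °C. Viability was then read in the same wells by CellTiter-Fluor fluorescence after a further 30 min.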
(Quantitative high-throughput screening tests each substance at several concentrations.)

Test [2] concerns thyroid hormone receptor (rat, GH3 cells). Nature of the test: qHTS assay to identify small molecule agonists of the thyroid receptor (TR) signaling pathway (AID 743066; calls by dose curve).
A short description of test [3]: qHTS assay to identify small molecule antagonists of the estrogen receptor alpha (ER-alpha) signaling pathway - cell viability counter screen (AID 743074; calls by dose curve;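 note: HEK293 cells carrying ER-alpha-UAS-bla reporter stimulated with 17beta-estradiol; nearly all actives have a fitted effect of over 45% in size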).
For test [4], the target named is Estrogen receptor (Homo sapiens) (UniProt P03372). Put plainly: qHTS assay to identify small molecule agonists of the estrogen receptor alpha (ER-alpha) signaling pathway (AID 743075; calls by dose curve;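 note: HEK293 GripTite cells with ER-alpha and UAS-driven beta-lactamase reporter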).
Chain of Estrogen receptor (Homo sapiens) (P03372 whole entry, looked up): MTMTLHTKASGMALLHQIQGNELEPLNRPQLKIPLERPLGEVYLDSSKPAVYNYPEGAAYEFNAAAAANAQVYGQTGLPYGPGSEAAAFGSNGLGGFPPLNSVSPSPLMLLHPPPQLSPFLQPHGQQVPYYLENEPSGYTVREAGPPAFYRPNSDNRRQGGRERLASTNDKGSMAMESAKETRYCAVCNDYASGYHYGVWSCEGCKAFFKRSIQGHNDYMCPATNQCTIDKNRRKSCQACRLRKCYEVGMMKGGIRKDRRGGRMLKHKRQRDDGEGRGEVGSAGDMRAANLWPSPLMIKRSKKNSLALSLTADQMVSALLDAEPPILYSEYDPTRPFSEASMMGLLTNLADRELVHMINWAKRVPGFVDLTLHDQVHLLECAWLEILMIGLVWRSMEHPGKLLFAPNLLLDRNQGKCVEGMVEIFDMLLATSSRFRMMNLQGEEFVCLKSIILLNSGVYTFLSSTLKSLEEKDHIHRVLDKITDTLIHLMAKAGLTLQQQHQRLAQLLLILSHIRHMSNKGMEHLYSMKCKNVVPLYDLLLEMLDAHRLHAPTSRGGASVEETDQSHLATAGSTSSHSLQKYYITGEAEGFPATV
Test [5] shares this target. Put plainly: qHTS assay to identify small molecule agonists of the estrogen receptor alpha (ER-alpha) signaling pathway using the BG1 cell line (AID 743079). Note: nearly all actives have a fitted effect of over 20% in size. Note: potency is the fitted concentration of half-maximal effect.
The nature of test [6]: qHTS assay to identify small molecule antagonists of the estrogen receptor alpha (ER-alpha) signaling pathway using the BG1 cell line (AID 743080; calls by dose curve;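 note: BG1 cells stimulated with 17beta-estradiol alongside compound; series mostly up to about 70 µM; nearly all actives have a fitted effect of over 25% in size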). The procedure, abridged: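 Seeding, 24 h rest, compound transfer from DMSO, 17beta-estradiol addition, 21.5 h incubation, CellTiter-Fluor (30 min, 37 C), then ONE-Glo (30 min, room temperature): this sequence was run on BG1-Luc-4E2 reporter cells.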

Test [7] is described as follows: qHTS assay to identify small molecule antagonists of the estrogen receptor alpha (ER-alpha) signaling pathway using the BG1 cell line - cell viability counter screen (AID 743081).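 Note: compound given together with 17beta-estradiol as the ER stimulus; series mostly up to about 70 µM; nearly all actives have a fitted effect of over 45% in size.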
The next test has as its target Aromatase (Homo sapiens) (UniProt P11511). Nature of the test: qHTS assay to identify aromatase inhibitors (AID 743083). Note: series mostly up to about 70 µM; nearly all actives have a fitted effect of over 55% in size.
Test [8] in a line: qHTS assay to identify aromatase inhibitors - cell viability counter screen (AID 743084).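 Note: cells stimulated with testosterone during compound exposure; nearly all actives have a fitted effect of over 55% in size.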
Test [9] concerns the target Aryl hydrocarbon receptor (Homo sapiens) (UniProt P35869). Nature of the test: qHTS assay to identify small molecule that activate the aryl hydrocarbon receptor (AhR) signaling pathway (AID 743085).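 Note: HG2L7.5c1 human HepG2 liver cells with stably integrated DRE-driven firefly reporter; series mostly up to about 70 µM; nearly all actives have a fitted effect of over 15% in size.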 In a few lines: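 HepG2 cells (HG2L7.5c1) stably carrying a firefly luciferase reporter driven by 20 dioxin responsive elements were exposed to compound for 24 h at 37C after a 5 h settling period; luminescence rise (ONE-Glo) indicated activation.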

Test [10] is described as follows: qHTS assay to identify small molecule that activate the aryl hydrocarbon receptor (AhR) signaling pathway - cell viability counter screen (AID 743086). Note: series mostly up to about 70 µM; nearly all actives have a fitted effect of over 45% in size. The procedure, abridged: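 Cytotoxicity counter screen: CellTiter-Fluor signal (30 min, 37 C) in 4000 HepG2 cells/well carrying the DRE-luciferase reporter, following 24 h compound exposure at 37 C.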
Test [11] deals with Peroxisome proliferator-activated receptor gamma (Homo sapiens) (UniProt P37231). Put plainly: qHTS assay to identify small molecule agonists of the peroxisome proliferator-activated receptor gamma (PPARg) signaling pathway (AID 743094; active = well fitted activation curve with a large enough effect in the signal ratio in the repeat runs, not every such curve was filed as active; the % refers to the signal ratio). The procedure, abridged:
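HEK293H PPARg-bla cells, 5 h settle at 37C/5% CO2; compound (DMSO) 17 h, 37C; B/G FRET substrate 1 h RT; fluorescence intensity read-out. qHTS format.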

Test [12] is described as follows: qHTS assay to identify small molecule antagonists of the peroxisome proliferator-activated receptor gamma (PPARg) signaling pathway - cell viability counter screen (AID 743194). Note: nearly all actives have a fitted effect of over 55% in size. The procedure, abridged:
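Viability was measured as CellTiter-Glo luminescence in GeneBLAzer PPARg UAS-bla HEK293H cells. These cells had been exposed 17 h at 37 C to compounds together with rosiglitazone at 50 nM final, with the beta-lactamase readout taken in the same wells.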

Test [13] is described as follows: qHTS assay for small molecule agonists of the antioxidant response element (ARE) signaling pathway (AID 743202; active = well fitted activation curve with a large enough effect in the signal ratio in the repeat runs, not every such curve was filed as active; the % refers to the signal ratio). In a few lines:
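After 16 hours of compound treatment at 37 C, HepG2 cells with a stably integrated ARE-driven beta-lactamase reporter were loaded 2 hours at room temperature with LiveBLAzer B/G FRET substrate and fluorescence intensity measured.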

Test [14] is described as follows: qHTS assay for small molecule agonists of the antioxidant response element (ARE) signaling pathway - cell viability counter screen (AID 743203; calls by dose curve; note: nearly all actives have a fitted effect of over 55% in size). The procedure, abridged: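 Luminescence read-out (CellTiter-Glo, 30 min at room temperature) measured cell viability in the same wells as the ARE beta-lactamase reporter. HepG2 ARE-bla cells were treated with compounds for 16 hrs at 37C/5% CO2.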

Test [15] in a line: qHTS assay for small molecule activators of the heat shock response signaling pathway - cell viability counter screen (AID 743209). Note: nearly all actives have a fitted effect of over 50% in size. In a few lines: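 HSE-bla HeLa; 1500 cells/well; overnight 37 C, 5% CO2; compound 5 h 37 C; LiveBLAzer B/G substrate 2.5 h RT; CellTiter-Glo 30 min RT; luminescence.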
The nature of test [16]: qHTS assay for small molecule activators of the heat shock response signaling pathway (AID 743210; active = well fitted activation curve with a large enough effect in the signal ratio in the repeat runs, with a control signal flat, not every such curve was filed as active; the % refers to the signal ratio; note: series mostly up to about 63 µM). The procedure, abridged: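 Compound exposure lasted 5 h at 37 C in HeLa cells carrying a heat-shock-element-driven beta-lactamase reporter. Read-out: fluorescence intensity after 2.5 h room-temperature loading with LiveBLAzer B/G FRET substrate.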
Test [17] deals with Estrogen receptor (Homo sapiens) (UniProt P03372). Nature of the test: qHTS assay to identify small molecule antagonists of the estrogen receptor alpha (ER-alpha) signaling pathway (AID 743069; active = well fitted curve in the direction sought with a large enough effect in the signal ratio in the repeat runs, not every such curve was filed as active; the % refers to the signal ratio). The procedure, abridged:
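Antagonist mode: compounds in DMSO were co-added with 17beta-estradiol to ER-alpha-bla HEK293 cells (2% charcoal-stripped serum) and left 18 h at 37C. Reporter inhibition was measured as FRET fluorescence after 2 h LiveBLAzer substrate at room temperature.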

The target of test [18] is Peroxisome proliferator-activated receptor gamma (Homo sapiens) (UniProt P37231). Nature of the test: qHTS assay to identify small molecule antagonists of the peroxisome proliferator-activated receptor gamma (PPARg) signaling pathway (AID 743191; calls by dose curve; note: series mostly up to about 63 µM; nearly all actives have a fitted effect of over 30% in size). In a few lines: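 Beta-lactamase reporter under UAS control in HEK293H PPARg-bla cells; compound treatment 17 h at 37C. Read-out: fluorescence intensity after 1 h room-temperature incubation with LiveBLAzer B/G FRET substrate.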
Chain of Peroxisome proliferator-activated receptor gamma (Homo sapiens) (P37231 whole entry, looked up): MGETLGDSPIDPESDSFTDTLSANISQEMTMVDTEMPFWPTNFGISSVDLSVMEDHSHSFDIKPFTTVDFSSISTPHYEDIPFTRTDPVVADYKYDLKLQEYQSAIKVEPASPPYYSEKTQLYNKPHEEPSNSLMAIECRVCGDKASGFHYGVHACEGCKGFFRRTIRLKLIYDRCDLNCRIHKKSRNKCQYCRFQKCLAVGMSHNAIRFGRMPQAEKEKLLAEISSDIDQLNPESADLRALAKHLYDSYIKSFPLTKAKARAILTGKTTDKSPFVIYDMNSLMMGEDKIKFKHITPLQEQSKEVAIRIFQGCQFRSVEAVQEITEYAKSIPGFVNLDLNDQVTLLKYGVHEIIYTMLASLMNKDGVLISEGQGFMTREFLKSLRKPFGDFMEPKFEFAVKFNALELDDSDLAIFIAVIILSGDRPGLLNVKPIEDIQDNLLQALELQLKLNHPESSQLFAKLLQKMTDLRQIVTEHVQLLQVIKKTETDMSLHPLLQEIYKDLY

Test [19] in a line: qHTS assay to identify small molecule antagonists of the thyroid receptor (TR) signaling pathway (AID 743065). In a few lines:
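Antagonism measured as loss of luciferase signal in GH3 cells stably carrying a TRE-luciferase reporter, co-treated with compound and T3 (1 nM final) for 23.5 h at 37 C. Viability was read in the same well by CellTiter-Fluor.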

Chain of Aryl hydrocarbon receptor (Homo sapiens) (P35869 whole entry, looked up): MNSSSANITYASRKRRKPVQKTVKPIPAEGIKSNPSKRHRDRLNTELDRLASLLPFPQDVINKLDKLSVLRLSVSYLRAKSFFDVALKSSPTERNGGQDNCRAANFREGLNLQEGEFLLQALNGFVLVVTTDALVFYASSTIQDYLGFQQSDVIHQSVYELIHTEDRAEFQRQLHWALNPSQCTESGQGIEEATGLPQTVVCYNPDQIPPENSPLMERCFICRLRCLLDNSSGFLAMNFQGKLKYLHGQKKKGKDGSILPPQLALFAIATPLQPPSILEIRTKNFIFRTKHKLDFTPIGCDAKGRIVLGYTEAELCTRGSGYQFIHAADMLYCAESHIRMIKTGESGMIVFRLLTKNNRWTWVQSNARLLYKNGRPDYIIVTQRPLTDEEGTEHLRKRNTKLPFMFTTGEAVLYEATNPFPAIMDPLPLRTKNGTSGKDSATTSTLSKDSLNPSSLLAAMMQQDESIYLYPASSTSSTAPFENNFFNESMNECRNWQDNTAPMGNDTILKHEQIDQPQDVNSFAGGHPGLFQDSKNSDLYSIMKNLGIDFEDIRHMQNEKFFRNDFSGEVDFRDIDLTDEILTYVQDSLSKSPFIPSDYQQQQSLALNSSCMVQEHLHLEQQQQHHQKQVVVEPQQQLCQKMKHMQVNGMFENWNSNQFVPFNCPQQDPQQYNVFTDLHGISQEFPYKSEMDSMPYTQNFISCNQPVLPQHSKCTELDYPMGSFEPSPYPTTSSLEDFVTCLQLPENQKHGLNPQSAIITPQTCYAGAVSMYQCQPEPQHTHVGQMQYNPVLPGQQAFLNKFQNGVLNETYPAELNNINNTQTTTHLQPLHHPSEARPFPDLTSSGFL
Chain of Aromatase (Homo sapiens) (P11511 whole entry, looked up): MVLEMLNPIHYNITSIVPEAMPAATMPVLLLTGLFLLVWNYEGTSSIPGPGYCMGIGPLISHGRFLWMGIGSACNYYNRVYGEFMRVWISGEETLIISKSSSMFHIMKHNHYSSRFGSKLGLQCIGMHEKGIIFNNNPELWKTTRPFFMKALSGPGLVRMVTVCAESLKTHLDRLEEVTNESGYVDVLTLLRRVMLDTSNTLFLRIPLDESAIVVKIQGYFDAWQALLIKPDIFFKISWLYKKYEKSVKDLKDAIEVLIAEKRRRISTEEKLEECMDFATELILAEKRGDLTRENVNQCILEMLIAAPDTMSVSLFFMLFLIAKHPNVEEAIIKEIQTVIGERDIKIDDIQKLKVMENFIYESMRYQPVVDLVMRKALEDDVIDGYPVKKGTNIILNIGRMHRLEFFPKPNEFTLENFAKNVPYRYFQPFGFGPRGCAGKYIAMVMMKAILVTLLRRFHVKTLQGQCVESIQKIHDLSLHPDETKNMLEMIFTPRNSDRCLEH

As for `CCNC(=S)NCC`, the Potency result (in test [1]; in test [4]; in [7]; with Aromatase (Homo sapiens); in [8]; in [9]) was “inactive” in each case. Besides, the Potency result in test [10], in test [13] and in [14] was “inactive” throughout. Also, the result in [2], in test [3], in test [6], in test [11], in [12] and in [15] was inactive. For the same compound, the outcome in [16] was inactive. The Potency entry in test [5] is “inactive and 54.5 µM (active)”.
With `c1ccc2c(c1)Cc1ccccc1-2`, the Potency result (in test [1]; in test [4]; in test [5]; in test [7]; with Aromatase (Homo sapiens); in test [8]) was “inactive” each time. The Potency entry in [9], in test [10] and in test [13] was “inactive” throughout. Moreover, the compound was called inactive in [2], in test [3], in test [6], in test [11], in test [12] and in test [15]. Moreover, the outcome in test [16] was inactive.
Consider `COCCCN`, for which the Potency entry (in test [1]; in [4]; in test [5]; in [7]; with Aromatase (Homo sapiens); in test [8]) was “inactive” throughout. Further, the Potency entry in test [10], in test [13] and in test [14] was “inactive” each time. Also, the compound was classed as inactive in test [2], in test [3], in test [6], in test [11], in test [12] and in [15]. For the same compound, the compound was called inactive in [16].
With `CCOC(=O)n1ccn(C)c1=S`, the Potency entry (in [17]; in test [4]; in [5]; in test [7]; with Aromatase (Homo sapiens); in test [8]) was “inactive” in each case. Moreover, the Potency result in test [9], in test [10], in test [13] and in test [14] was “inactive” throughout. In addition, the outcome in test [3], in test [6], in test [11], in test [18], in test [12] and in test [15] was inactive. Moreover, the outcome in test [16] was inactive.
In the case of `C=CCc1ccc(OC)c(OC)c1`, the Potency entry (in test [1]; in test [7]; with Aromatase (Homo sapiens); in test [8]; in [9]; in test [10]) was “inactive” in each case. The Potency entry in test [13] was “inactive”. Further, the result in test [2], in test [3], in test [11], in test [12], in test [15] and in test [16] was inactive.
As to `Clc1ccccn1`, the Potency result in [1], in test [7], in [10], in [13] and in test [14] was “inactive” each time. The outcome in [2], in test [3], in test [12], in test [15] and in [16] was inactive.
For `N#Cc1ccccc1`, the Potency result (in test [1]; in [7]; in the test with Aromatase (Homo sapiens); in test [8]; in test [9]; in [10]) was “inactive” in each case. Besides, the Potency entry in test [13] and in test [14] was “inactive” throughout. For the same compound, the call in [2], in test [3], in test [11], in test [12], in test [15] and in test [16] was inactive.
Turning to `O=C(O)c1ccc(C(=O)O)c(C(=O)O)c1`, the Potency entry (in test [1]; in test [4]; in [5]; in test [7]; with Aromatase (Homo sapiens); in test [8]) was “inactive” throughout. The Potency entry in [9], in test [10] and in test [13] was “inactive” throughout. The compound was classed as inactive in test [2], in [6], in test [11], in test [12], in test [15] and in test [16].
In the case of `O=C(O)Cn1c(=O)n(Cc2ccc(Br)cc2F)c(=O)c2ccc(Cl)cc21`, the result in [2], in test [3], in test [6], in [12], in test [15] and in [16] was inactive. Moreover, the Potency result (in [4]; in [5]; with Aromatase (Homo sapiens); in test [9]; in test [13]) was “inactive” each time.
Consider `CC(=O)OCCOC(C)=O`, for which the Potency entry (in test [1]; in test [4]; in test [5]; in test [7]; with Aromatase (Homo sapiens); in test [8]) was “inactive” in each case. Moreover, the Potency entry in [9], in test [10], in [13] and in test [14] was “inactive” each time. For the same compound, the compound was called inactive in [2], in [3], in test [6], in test [11], in [12] and in test [15]. The result in test [16] was inactive.
`CCCCCCCCCCN`: the Potency result (in [1]; in [7]; with Aromatase (Homo sapiens); in test [8]; in test [9]; in test [10]) was “inactive” in each case. Also, the Potency result in [13] and in test [14] was “inactive” throughout. Also, the call in test [2], in test [12], in [15] and in test [16] was inactive.
For `C=Cc1ccc(C)cc1`, the Potency entry (in [19]; in test [7]; in the test with Aromatase (Homo sapiens); in [8]; in test [9]; in test [10]) was “inactive” in each case. The Potency entry in test [13] and in [14] was “inactive” throughout. For the same compound, the outcome in test [2], in test [11], in test [18], in test [12], in test [15] and in test [16] was inactive.
